Experiments:
Test in all cases: log2 ratio of Biotin-Ahx-Ub-VS probe labelling (compound/DMSO); higher = less target engagement, active = hit call of the paper (q ≤ 0.05, log2 ratio ≤ -1)
Conditions in all cases: treatment time: 3 h
[1] = compound: CCC1N(CCc2sccc12)C(=O)CCl
Procedure, shortened: (§1)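 For activity-based profiling, 495 µg portions of HEK293T lysate in Tris/CHAPS/IGEPAL buffer with protease inhibitors were treated in triplicate with compound at 50 or 200 µM or with DMSO for 3 h. A 1 h incubation with Biotin-Ahx-Ub-VS (0.5 µM final) followed, then NeutrAvidin enrichment, LysC and trypsin digestion and diaPASEF LC-MS/MS. The compound/DMSO base-two log ratios were averaged from median-normalised label-free quantities using an unpaired t-test. Proteins needed at least 2 unique peptides to be included.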

[2] = compound: CN1c2ccccc2C(CS1(=O)=O)NC(=O)CCl
Procedure, shortened: as §1

[3] = compound: Cl.ClCC(=O)N1CCc2ncncc2C1
Procedure, shortened: as §1

[4] = compound: Cl.Cn1ncc2C(CCCc12)NC(=O)CCl
Procedure, shortened: as §1

[5] = compound: ClCC(=O)NC1CCOc2ccccc12
Procedure, shortened: as §1

[6] = compound: ClCC(=O)NC1CCCc2ccccc12
Procedure, shortened: (§2)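 Each value is an average ratio of compound to vehicle, calculated by unpaired t-test. Lysate from HEK293T cells (495 µg per sample) was incubated in triplicate with compound over a concentration range or vehicle for 3 h and then with Biotin-Ahx-Ub-VS (0.5 µM final) for 1 h. Probe-labelled deubiquitinases were captured on NeutrAvidin, digested and run by diaPASEF LC-MS/MS, with Spectronaut label-free quantities normalised to the global median. Ratios are log2, and only proteins with at least two unique peptides were used.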

[7] = compound: ClCC(=O)N[C@@H]1CCCc2ccccc12
Procedure, shortened: as §2

[8] = compound: ClCC(=O)N[C@H]1CCCc2ccccc12
Procedure, shortened: as §2

[9] = compound: CCC1N(CCc2cc(OC)c(Cl)cc12)C(=O)CCl
Procedure, shortened: as §1

[10] = compound: CCCC1N(CCc2cc(OC)c(OC)cc12)C(=O)CCl
Procedure, shortened: as §1

Measured: log2 ratio of Biotin-Ahx-Ub-VS probe labelling

USP9X (UniProt Q93008)
Sequence of UniProt Q93008 (Q93008 whole entry): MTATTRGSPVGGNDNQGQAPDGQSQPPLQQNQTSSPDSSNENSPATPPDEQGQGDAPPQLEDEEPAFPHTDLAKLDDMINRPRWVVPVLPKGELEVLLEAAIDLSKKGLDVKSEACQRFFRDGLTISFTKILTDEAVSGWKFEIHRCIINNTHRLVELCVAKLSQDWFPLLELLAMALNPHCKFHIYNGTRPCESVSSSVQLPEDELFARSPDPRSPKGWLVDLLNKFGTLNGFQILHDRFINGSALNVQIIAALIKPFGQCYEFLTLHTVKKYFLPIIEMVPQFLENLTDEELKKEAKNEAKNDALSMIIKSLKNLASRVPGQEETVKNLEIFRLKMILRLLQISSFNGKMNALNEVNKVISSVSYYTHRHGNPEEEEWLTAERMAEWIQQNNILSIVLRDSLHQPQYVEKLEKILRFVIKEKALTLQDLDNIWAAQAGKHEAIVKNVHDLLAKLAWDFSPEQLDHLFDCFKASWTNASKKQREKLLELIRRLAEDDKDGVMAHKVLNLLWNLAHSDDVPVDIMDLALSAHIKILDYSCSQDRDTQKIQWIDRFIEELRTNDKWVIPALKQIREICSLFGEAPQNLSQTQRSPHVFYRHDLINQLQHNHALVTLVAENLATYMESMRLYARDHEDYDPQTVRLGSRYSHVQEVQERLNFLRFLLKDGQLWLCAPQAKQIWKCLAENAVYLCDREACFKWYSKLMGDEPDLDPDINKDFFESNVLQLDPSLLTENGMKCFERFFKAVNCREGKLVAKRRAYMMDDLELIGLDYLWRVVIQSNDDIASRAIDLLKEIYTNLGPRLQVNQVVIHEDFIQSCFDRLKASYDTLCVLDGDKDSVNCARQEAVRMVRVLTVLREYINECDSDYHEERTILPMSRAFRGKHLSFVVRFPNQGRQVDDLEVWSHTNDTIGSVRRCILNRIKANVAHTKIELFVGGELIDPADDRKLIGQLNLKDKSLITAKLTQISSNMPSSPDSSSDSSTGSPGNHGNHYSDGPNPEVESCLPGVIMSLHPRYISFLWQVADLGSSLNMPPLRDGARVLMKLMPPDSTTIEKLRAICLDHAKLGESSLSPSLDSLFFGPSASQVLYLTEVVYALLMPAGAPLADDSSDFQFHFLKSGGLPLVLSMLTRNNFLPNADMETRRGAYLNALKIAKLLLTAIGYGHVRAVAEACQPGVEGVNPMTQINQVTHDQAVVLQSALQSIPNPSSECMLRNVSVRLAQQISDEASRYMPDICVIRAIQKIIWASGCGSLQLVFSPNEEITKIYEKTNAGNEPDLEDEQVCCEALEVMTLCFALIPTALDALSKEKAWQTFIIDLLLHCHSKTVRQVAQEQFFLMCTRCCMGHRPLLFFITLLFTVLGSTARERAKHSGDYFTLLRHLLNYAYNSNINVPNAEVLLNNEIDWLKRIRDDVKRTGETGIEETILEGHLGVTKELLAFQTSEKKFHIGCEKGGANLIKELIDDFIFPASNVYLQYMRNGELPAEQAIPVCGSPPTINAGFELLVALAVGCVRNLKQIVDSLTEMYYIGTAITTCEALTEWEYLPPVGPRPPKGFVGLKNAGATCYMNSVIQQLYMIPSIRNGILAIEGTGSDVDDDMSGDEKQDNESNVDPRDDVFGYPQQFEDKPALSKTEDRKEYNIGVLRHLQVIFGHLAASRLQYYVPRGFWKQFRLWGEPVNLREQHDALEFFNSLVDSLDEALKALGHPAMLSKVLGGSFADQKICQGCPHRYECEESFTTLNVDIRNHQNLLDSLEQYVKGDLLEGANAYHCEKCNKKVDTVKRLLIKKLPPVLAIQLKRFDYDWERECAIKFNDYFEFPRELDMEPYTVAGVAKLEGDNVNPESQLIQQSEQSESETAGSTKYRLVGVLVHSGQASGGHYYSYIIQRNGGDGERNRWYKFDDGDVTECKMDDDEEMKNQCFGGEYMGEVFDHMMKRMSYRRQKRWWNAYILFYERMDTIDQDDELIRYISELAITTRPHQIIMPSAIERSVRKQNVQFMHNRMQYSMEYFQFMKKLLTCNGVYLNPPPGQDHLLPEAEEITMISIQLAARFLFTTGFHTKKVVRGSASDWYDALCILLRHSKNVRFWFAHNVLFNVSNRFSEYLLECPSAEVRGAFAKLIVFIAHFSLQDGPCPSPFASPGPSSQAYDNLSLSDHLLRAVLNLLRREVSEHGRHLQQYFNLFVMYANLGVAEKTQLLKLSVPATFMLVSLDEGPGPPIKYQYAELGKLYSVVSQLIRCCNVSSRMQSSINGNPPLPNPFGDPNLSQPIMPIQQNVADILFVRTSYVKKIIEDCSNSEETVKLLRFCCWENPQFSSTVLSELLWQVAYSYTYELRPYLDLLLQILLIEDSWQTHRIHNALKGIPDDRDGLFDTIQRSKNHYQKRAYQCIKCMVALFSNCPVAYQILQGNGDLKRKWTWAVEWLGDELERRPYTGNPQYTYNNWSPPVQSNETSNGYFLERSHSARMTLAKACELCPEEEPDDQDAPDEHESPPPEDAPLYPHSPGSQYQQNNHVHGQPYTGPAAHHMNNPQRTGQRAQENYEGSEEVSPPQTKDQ
inactive: [1]; compound concentration: 50uM -0.0428 | [1]; compound concentration: 200uM -0.401 | [2]; compound concentration: 50uM -0.081 | [2]; compound concentration: 200uM -0.107 | [3]; compound concentration: 50uM -0.026 | [3]; compound concentration: 200uM -0.376 | [4]; compound concentration: 50uM 0.251 | [4]; compound concentration: 200uM 0.139 | [5]; compound concentration: 50uM 0.133 | [5]; compound concentration: 200uM -0.133 | [6]; compound concentration: 0.78uM -0.00765 | [6]; compound concentration: 1.56uM 0.093 | [6]; compound concentration: 3.13uM -0.0291 | [6]; compound concentration: 6.25uM 0.0092 | [6]; compound concentration: 12.5uM -0.0222 | [6]; compound concentration: 25uM -0.0898 | [6]; compound concentration: 50uM -0.0629 | [6]; compound concentration: 100uM -0.0253 | [6]; compound concentration: 200uM -0.0679 | [7]; compound concentration: 0.78uM -0.0702 | [7]; compound concentration: 1.56uM 0.0356 | [7]; compound concentration: 3.13uM 0.00372 | [7]; compound concentration: 6.25uM -0.00489 | [7]; compound concentration: 12.5uM -0.0481 | [7]; compound concentration: 25uM -0.0408 | [7]; compound concentration: 50uM -0.128 | [7]; compound concentration: 100uM -0.121 | [7]; compound concentration: 200uM -0.242 | [8]; compound concentration: 0.78uM -0.0701 | [8]; compound concentration: 1.56uM 0.0195 | [8]; compound concentration: 3.13uM 0.0203 | [8]; compound concentration: 6.25uM 0.0759 | [8]; compound concentration: 12.5uM -0.0293 | [8]; compound concentration: 25uM -0.0731 | [8]; compound concentration: 50uM -0.0138 | [8]; compound concentration: 100uM -0.119 | [8]; compound concentration: 200uM -0.256 | [9]; compound concentration: 50uM -0.0734 | [9]; compound concentration: 200uM -0.969 | [10]; compound concentration: 50uM -0.249 | [10]; compound concentration: 200uM -0.82
